Hits are enriched below; roughly 4.7% of the tested compounds scored in any of these assays.
D1 PAM: human D1 dopamine receptor positive modulation | AID 504651 | potentiation, % at 10 µM | 360,000 tested, 0.036% active | HEK293 TREx D1 cells, calcium flux, dopamine EC20 potentiation; in the data active means potentiation above about 30%; further: 0% is about no effect
Target sequence (P21728 whole entry, looked up): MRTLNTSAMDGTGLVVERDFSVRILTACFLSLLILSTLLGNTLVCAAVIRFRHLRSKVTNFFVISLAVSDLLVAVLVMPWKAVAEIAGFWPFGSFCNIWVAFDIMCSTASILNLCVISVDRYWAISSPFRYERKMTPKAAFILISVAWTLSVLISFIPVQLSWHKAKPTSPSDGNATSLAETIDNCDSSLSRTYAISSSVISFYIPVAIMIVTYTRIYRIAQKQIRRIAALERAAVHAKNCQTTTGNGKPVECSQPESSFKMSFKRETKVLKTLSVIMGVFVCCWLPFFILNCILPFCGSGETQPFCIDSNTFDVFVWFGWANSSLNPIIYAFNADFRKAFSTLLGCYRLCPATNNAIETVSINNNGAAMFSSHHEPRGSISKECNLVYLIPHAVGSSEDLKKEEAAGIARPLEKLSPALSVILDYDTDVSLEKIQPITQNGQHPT
TRHR PAM: TRH receptor (human) allosteric enhancement | P34981 | TRHR cells, fluo-8 calcium fluorescence, EC20 TRH enhancement | enhancement, % at 2 µM | 360,000 tested, 0.66% active; in the data active means enhancement above about 30%; further: 0% is about no effect
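TRHR-expressing cells loaded with fluo-8 calcium dye were read kinetically (ex 480/em 530) during compound addition, then stimulated with an EC20 of TRH (10 nM final). Enhancement of the Gq-mediated intracellular calcium response was scored.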
D1 antagonist: antagonists of human D1 dopamine receptor; P21728; HEK293 TREx D1 cells, calcium flux, dopamine EC80; hits give low values; activity change, negative = inhibition, % at 10 µM; 360,000 tested, 3.2% active; in the data active means activity change below about -30%; further: on the % scale 0 is the no-effect control and ±100 the full control effect
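Tetracycline-induced HEK293 Trex D1 cells, force-coupled to calcium, dye-loaded; compounds added and read 180 s, then EC80 dopamine added and calcium flux tracked kinetically another 180 s.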
D1 ag: agonists of human D1 dopamine receptor; P21728; HEK293 T-REx D1 cells, calcium flux, agonist mode; activation, % at 2 µM; 360,000 tested, 1% active; AID 504660; further: 0% is about no effect
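Inducible HEK293 T-REx D1 cells, force-coupled to calcium signalling, were plated at 4000 cells/well with tetracycline and held overnight at 30 C. After no-wash calcium dye loading, compound-evoked calcium rise over 180 s flagged agonists.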
TRHR ag: agonists of human TRH receptor | P34981 | TRHR cells, calcium flux fluo-8, FDSS agonist mode | activation, % at 2 µM | 360,000 tested, 0.18% active; further: 0% is about no effect
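Agonist-mode FDSS calcium read (Ex 480/Em 530, 1 s cycles) in 1536-well TRHR cells with fluo-8 dye, after 10-cycle baseline and 23 nL compound addition; TRH at EC20 (10 nM final) added afterwards for the enhancer phase.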
* marks the source's active call; other numbers are inactive results; · = no result given. Unless noted, no stated cut-off is given here; in the data, active means activation above about 30%; inactive means the rest.

SMILES	D1 PAM	TRHR PAM	D1 antagonist	D1 ag	TRHR ag
COc1ccc(CCNc2oc(COc3ccc(Br)cc3)nc2C#N)cc1OC	·	-1	-32*	2	0
COc1ccc(C(=O)N2CCN(C(=O)C3COc4ccccc4O3)CC2)cc1OC (stereo unspecified)	0	-6	7	2	1
CC(C)N(Cc1ccccc1)C(=S)NC1CCCCC1	-15	0	-31*	5	0
COc1ccc(C(CNC(=O)c2ccc(C)cc2)N2CCOCC2)cc1 (stereo unspecified)	0	-4	0	1	1
c1ccc(C(c2ccccc2)c2ccn[nH]2)cc1	-1	2	-13	6	0
Cn1nc(C(=O)NCc2ccccc2)c2c1-c1ccccc1SC2	0	7	-9	4	1
COc1cccc2c1cc1c(=O)n(CC(=O)NCc3ccc(C)o3)nc(C)n12	-3	-5	4	0	0
CCOCCCn1c(=N)c(C(=O)NCc2cccnc2)cc2c(=O)n3cc(C)ccc3nc21	-1	-6	-4	34*	4
Cc1cccc(NC(=O)N2C3CCCC2CC(NC(=O)C(C)(C)C)C3)c1 (stereo unspecified)	1	-7	3	10	0
CCOC(=O)C1CCCN(C(=O)c2ccc3nc(-c4cccc(OC)c4)oc3c2)C1 (stereo unspecified)	-2	-9	-10	5	0
COc1cc(C)c(C(=O)Oc2cc(C)c(C(=O)O)c(O)c2C)c(O)c1C(=O)O	3	-1	6	1	0
Cc1cc2ccccn2c1C(C[N+](=O)[O-])c1ccc(N(C)C)cc1 (stereo unspecified)	-2	5	1	42*	11
CCN(CC)CCNC(=O)c1ccc(NC(=O)c2cccc(S(=O)(=O)Nc3ccc(C)cc3)c2)cc1	-19	0	-77*	1	0
COc1ccc(NC(=O)c2oc3ccccc3c2NC(=O)Cc2coc3ccc(C)cc23)cc1	0	-12	-3	2	1
Cc1ccc(S(=O)(=O)Cc2ccc(C(=O)NCCc3ccc(Cl)cc3)o2)cc1	4	-15	-23	2	1
Cc1nc(N2CCOCC2)c2c(C(=O)N3CCN(c4cccc(C)c4C)CC3)c(C)oc2n1	-4	-6	-5	1	2
Cc1noc(C)c1C(=O)Nc1nc(-c2cc(F)ccc2F)cs1	-3	1	-32*	2	0
O=C(CCCCCCN1C(=O)c2ccccc2C1=O)N1CCC(c2ccccc2)C1 (stereo unspecified)	-11	4	-44*	23	0
CCCCOc1ccc(Br)cc1CSC(=N)N	-5	4	-4	62*	2
Cc1ccc(-n2cc(CNCCCn3cccn3)c(-c3cccc(C)c3)n2)cc1	-15	-1	-41*	44*	1
COc1ccccc1C1CC(c2ccccc2)=NN1S(=O)(=O)c1ccccc1 (stereo unspecified)	2	-1	-34*	4	0
CC1(c2ccc(OC(F)F)cc2)NC(=O)N(CC(=O)Nc2ccccc2)C1=O (stereo unspecified)	2	-8	-59*	59*	9
N#Cc1ccccc1OCC(=O)NC(=O)NC1CCS(=O)(=O)C1 (stereo unspecified)	0	8	5	3	0
Cc1ccc(-n2nc(C)c3nc(CCC(=O)Nc4cccc(F)c4)c(=O)n(C)c32)cc1	0	-2	-1	1	0
Cc1cc2oc(C(=O)Nc3ccc(S(=O)(=O)Nc4onc(C)c4C)cc3)cc(=O)c2cc1C	-3	2	10	1	0
SMILES	D1 PAM	TRHR PAM	D1 antagonist	D1 ag	TRHR ag
CSc1nnc(-c2ccccc2N=Cc2c(C)[nH]n(-c3ccccc3)c2=O)c(=O)[nH]1	1	-10	-33*	-1	0
Cc1ccc(Nc2nc(N)nc(CSc3nccn3C)n2)c(C)c1	-2	1	-33*	-1	0
COc1ccc([C@H]2CC(=O)C=C(c3ccc(F)cc3OCc3ccccc3)C2)cc1OC	3	0	0	8	1
Cc1ccc(F)cc1NC(=O)COC(=O)COc1ccc(C#N)cc1	-1	6	14	3	0
CCC(=O)N(CC)c1nc(-c2cc(OC)ccc2OC)cs1	-3	11	30	34*	0
CCCCN(CC)CCCNC(=O)c1ccc2c(c1)NC(=O)CN2C	-1	-5	2	-2	0
COc1ccc(NS(=O)(=O)c2cccc(NC(=O)c3cnccn3)c2)cc1Br	-3	-1	-31*	7	0
O=c1[nH]c(COc2ccc(Cl)cc2Br)nc2ccccc12	3	-5	6	3	0
O=C(NCCS(=O)(=O)N1CCN(c2ccc(F)cc2)CC1)c1ccco1	1	7	-42*	2	0
CCCCOc1ccccc1C1CC(=O)NC2=C1C(=O)CCC2 (stereo unspecified)	-5	11	-48*	15	5
COc1ccccc1N1CCN(C(=S)Nc2ccc(S(=O)(=O)N3CCOCC3)cc2)CC1	-4	-2	-15	4	-2
O=C(COC(=O)c1cc(S(=O)(=O)N2CCCCC2)ccc1N1CCOCC1)NCCc1ccc(F)cc1	-9	31*	-14	6	0
CC(C)CCC(CCNCc1ccccn1)c1ccc2c(c1)OCO2 (stereo unspecified)	6	-17	-15	30*	1
CCN(CC)c1cc(C)c2cc(NC(=O)c3ccc(Br)o3)ccc2n1	-3	1	-55*	0	-1
O=C(NCCCN1CCN(c2cccc(Cl)c2)CC1)Nc1ccccc1C(F)(F)F	-1	-4	-55*	32*	0
N#Cc1nc(Nc2cccc(Br)c2)nc(NC2CCCC2)n1	-4	-4	-14	7	-1
CC(=O)NC(CC(=O)OCC(=O)N1CCN(S(=O)(=O)c2ccc(C)cc2C)CC1)c1ccccc1 (stereo unspecified)	8	0	-2	1	-1
Cc1cccc(C)c1OCCn1c(C2CC(=O)N(c3cccc(Cl)c3)C2)nc2ccccc21 (stereo unspecified)	-1	1	-5	7	2
CCC(C)n1c(=N)c(C(=O)NC2CCCCC2)cc2c(=O)n3cc(C)ccc3nc21 (stereo unspecified)	-1	2	1	-2	-1
O=C(NCc1cccs1)C1CC(c2ccc(Cl)c(Cl)c2)=NO1 (stereo unspecified)	1	-2	27	3	0
Cc1cc2c(s1)c1cnn(Cc3cc(F)cc(F)c3F)c(=O)c1n2C	11	-1	-4	-1	0
